Source: PubChem (National Center for Advancing Translational Sciences (NCATS))
PTAP TSG101 blk: blocks PTAP/TSG101 interaction to inhibit HIV-1 budding | Potency, µM (titrated, usually from 115 µM), without a hit: at the highest dose activity change, negative = inhibition, hits mostly inhibitors | 340,000 tested, under 10 active | AID 493005 | Fluorescence polarization, FITC-PTAP peptide / Tsg101 binding | Q99816; active = well fitted inhibition curve with a large enough effect in the main read-out, with a control signal flat, not every such curve was filed as active; inconclusive = small, poorly fitted or top-dose-only effect, or effect the other way, or a change in a side signal; inactive = no such curve, though single readings can be large or run the other way; also: potency is read from the fitted curve at half-maximal effect; % of control where 0% means no effect
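Fluorescence anisotropy tracks displacement of a FITC-tagged PTAP peptide (50 nM) from the Tsg101 binding domain (10 uM), following a 20 min room-temperature incubation at pH 7.5.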
S-ASM inh: inhibitors of human secretory acid sphingomyelinase | Potency, µM (top dose mostly 57.5 µM), without a hit: at the highest dose activity change, negative = inhibition, most hits filed as inhibitors | placental ASM, HMU-PC fluorogenic substrate, 60 min | 340,000 compounds, 0.006% hits; also: potency is read from the fitted curve at half-maximal effect
Target sequence (P17405 47-631 limits assumed): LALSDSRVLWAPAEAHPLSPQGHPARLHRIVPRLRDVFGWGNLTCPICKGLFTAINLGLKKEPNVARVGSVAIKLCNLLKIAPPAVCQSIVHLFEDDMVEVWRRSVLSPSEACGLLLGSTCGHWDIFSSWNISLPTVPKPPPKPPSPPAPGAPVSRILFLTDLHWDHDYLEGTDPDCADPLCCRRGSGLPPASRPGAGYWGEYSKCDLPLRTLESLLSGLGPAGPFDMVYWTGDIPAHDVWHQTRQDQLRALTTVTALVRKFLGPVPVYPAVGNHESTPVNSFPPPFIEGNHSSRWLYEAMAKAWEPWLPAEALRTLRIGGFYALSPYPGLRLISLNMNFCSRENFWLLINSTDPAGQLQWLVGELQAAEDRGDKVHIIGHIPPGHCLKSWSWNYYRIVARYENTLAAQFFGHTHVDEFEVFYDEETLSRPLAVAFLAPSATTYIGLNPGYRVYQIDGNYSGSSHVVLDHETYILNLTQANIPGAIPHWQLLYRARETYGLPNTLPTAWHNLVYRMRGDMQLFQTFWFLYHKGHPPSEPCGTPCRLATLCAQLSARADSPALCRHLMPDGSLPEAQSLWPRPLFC
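Human placenta-derived ASM preincubated with compound 10 min at room temperature, then reacted with 9 uM (final) fluorogenic HMU-PC substrate for 60 min at 37 C. Stop solution raises pH to 10; fluorescence read at Ex 386/Em 447 nm.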
BRCA1 expr act: increases BRCA1 expression; MCF7-BRCA1-FFLuc reporter, luminescence, 48 h; response scale: scaled: vehicle 0%, 10 µM genistein 100%; AID 624202; 380,000 compounds, 1.1% hits; Potency, µM (titrated, usually from 46.1 µM), for the others: at the top dose activation, most hits filed as activators; also: potency is read from the fitted curve at half-maximal effect; nearly all actives have a fitted effect of over 80% in size
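Quantitative HTS in MCF7 cells stably reporting BRCA1 expression via firefly luciferase. Compound treatment lasts 48 h at 37 °C in phenol-red free MEM. Activation is expressed relative to genistein at 10 microM and DMSO.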
Apoferritin bind: binds horse apoferritin like a general anesthetic; 350,000 compounds, 0.074% hits; Potency, µM (highest dose often 77.5 µM), inactives show top-dose activity change, negative = displacement, most hits filed as inhibitors; P02791; apoferritin/1-aminoanthracene competitive binding, fluorescence; also: potency is read from the fitted curve at half-maximal effect; % is scaled to controls: 0 for no effect and ±100 for the full control effect; nearly all actives have a fitted effect of over 20% in size
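Apoferritin-based anesthetic binding model; compound displacement of fluorescent 1-AMA measured as endpoint fluorescence after 10 minutes at room temperature, scaled to free-ligand and complex controls.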
TSHR antag: antagonists of human thyroid stimulating hormone receptor; activity change, negative = inhibition, % at 11.5 µM; TSHR-expressing cells, TSH-stimulated cAMP HTRF, 2 h; active compounds read low; AID 504810; 330,000 compounds, 0.2% hits;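 active = activity change below a set negative limit, meaning inhibition stronger than a set level, cut at about -70% in these data; inconclusive = activity change between two set negative limits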; also: % is scaled to controls: 0 for no effect and ±100 for the full control effect
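Freshly harvested TSHR cells receive pin-tooled compound, then EC80 TSH at 4nM final. After 2 hours at 37 deg C, antibody in lysis buffer and cAMP-d2 are added; 30 minutes at ambient temperature precede the HTRF read.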
* hit, by the source's call; i = inactive; ? = inconclusive; . = no result shown; [ ] = remark or other dose. This is a sample that favours compounds with a hit; in the whole collection about 1.2% have one here. Unless noted, calls follow the shape of the dose curve; as a rule, active = well fitted curve in the direction sought with a large enough effect; inconclusive = small, poorly fitted or top-dose-only effect, or another doubt; inactive = no such curve, though single readings can be large; an effect the other way counts as inactive or inconclusive.

SMILES	PTAP TSG101 blk	S-ASM inh	BRCA1 expr act	Apoferritin bind	TSHR antag
CC(=O)c1sc(NC(=O)C2(F)C(F)(F)C(F)(F)C(F)(F)C(F)(F)C2(F)F)nc1C	-11.5%	-5.2%	-101.9%	?	-75.5*
CSc1ccc(CNc2ccccn2)cc1	-4.4%	3.0%	10µM*	?	-7.6
COc1cc(OC)cc(C2=Nn3c(nnc3-c3cccc(OC)c3)SC2)c1	.	.	.	-5.3%	.
O=C(NCc1cccs1)Nc1ccc(Cl)cc1	-1.8%	0.9%	10µM*	11.8%	-3.0
CC(C)NC(=O)CSc1nc(-c2ccccc2)cs1	-1.3%	0.9%	10µM*	-6.2%	3.8
Cc1c(NC(=O)c2ccc(C(C)(C)C)cc2)cccc1[N+](=O)[O-]	2.1%	.	7.94µM*	-14.7%	-5.7
C/C=C1\COC(C(=O)NCCN2CCOCC2)(C(F)(F)F)C=C1C=C(C)C (stereo not given)	.	.	.	-9.1%	.
CCSC1=NSC2=NC(=O)/C(=C\c3coc4ccccc4c3=O)C(=N)N12	?	-18.5%	-24.9%	6.7%	-90.6*
Cc1cccc(Nc2ncnc3nc[nH]c23)c1	2.8%	7.1%	41.3%	-7.7%	2.6
COCCNC(=O)COc1ccc(OCCNC[C@H](O)COc2ccccc2)cc1	.	.	.	-1.7%	.
CC(=O)Oc1ccc(-c2cc3ccc(OC(C)=O)cc3oc2=O)cc1	1.4%	i	5.62µM*	.	.
OCc1ccc(-c2ccc(-c3ccc(CO)s3)o2)s1	.	.	.	0.4%	.
Cc1ccc(NC(=O)CN2CCCCCC2)c(Br)c1	1.4%	3.9%	11.2µM*	?	-6.8
C[C@H](NC(=O)[C@@H](N)Cc1ccc(O)cc1)C(=O)NCC(=O)N[C@H]1CSSC[C@@H](C(=O)O)NC(=O)[C@H](CO)NC(=O)[C@H]([C@@H](C)O)NC(=O)[C@H](Cc2ccccc2)NC(=O)[C@H]([C@@H](C)O)NC(=O)[C@H](CCCCN)NC(=O)[C@@H](Cc2c[nH]c3ccccc23)NC(=O)[C@H](Cc2ccccc2)NC(=O)[C@H](Cc2ccccc2)NC(=O)[C@H](CC(N)=O)NC(=O)[C@H](CCCCN)NC1=O	.	.	.	-4.1%	.
c1ccc(CCSc2ncnc3nc[nH]c23)cc1	-4.1%	-1.4%	3.16µM*	2.0%	-5.0
CN[C@H](CC(C)C)C(=O)N[C@H]1C(=O)N[C@@H](CC(N)=O)C(=O)N[C@@H]2C(=O)N[C@H]3C(=O)N[C@H](C(=O)N[C@H](C(=O)O)c4cc(O)cc(O)c4-c4cc3ccc4O)[C@H](O)c3ccc(c(Cl)c3)Oc3cc2cc(c3O[C@@H]2O[C@H](CO)[C@@H](O)[C@H](O)[C@@H]2O[C@H]2C[C@](C)(N)[C@H](O)[C@H](C)O2)Oc2ccc(cc2Cl)[C@H]1O	.	.	.	.	-12.9
COc1cccc(NC(=O)CCNC(=O)c2ccccc2Cl)c1	-0.6%	1.8%	15.9%	0.2%	27.2
NC(=O)C1CCN(c2nc(-c3ccc4c(c3)OCO4)cs2)CC1	.	.	.	.	18.9
Cc1ccc([N+](=O)[O-])cc1NC(=O)c1ccc(C(C)(C)C)cc1	-3.0%	-6.8%	-57.8%	?	-37.2
Cc1cccc(-c2[nH]c(C(C)(C)C)nc2-c2ccc3nccnc3c2)n1	.	.	.	.	-9.5
COc1ccc(NC(=O)CCl)cn1	.	.	.	-7.5%	-5.6
COc1ccc(C(CC(=O)Nc2nccs2)n2cccc2)cc1 (stereo not given)	-2.1%	-15.3%	6.31µM*	3.1%	-9.2
COc1cc2nc(N3CCN(C)CC3)nc(NC3CCN(C)CC3)c2cc1OC	.	.	17.3%	.	.
Cn1cccc1-c1cc(C(=O)N/N=C/c2ccccc2Cl)[nH]n1	-9.7%	-6.0%	8.91µM*	-10.1%	-7.8
CCCCNc1c(-c2ccc(-c3cccc(Cl)c3)cc2)nc2ccccn12	-0.9%	282.1%	8.91µM*	.	-16.5
SMILES	PTAP TSG101 blk	S-ASM inh	BRCA1 expr act	Apoferritin bind	TSHR antag
CCOC(=O)c1ccc(Nc2ncnc3nc[nH]c23)cc1	-3.7%	1.6%	6.31µM*	-3.8%	6.6
CC(=NNc1ccc([N+](=O)[O-])cn1)c1ccccc1	2.4%	2.0%	10µM*	.	.
Cc1cnc(C(=O)Nc2ccccc2F)cn1	-4.8%	-0.2%	5.01µM*	-4.3%	2.4
COC1=CC(=O)C(O)=C/C1=C\C=C\c1ccccc1	.	.	.	-14.0%	.
CCCCNC(=O)c1ccc(NC(=O)C2CCCO2)cc1 (stereo not given)	0.3%	-1.4%	4.8%	5.7%	14.0
c1ccc(CSCc2cn3ccccc3n2)cc1	-0.6%	0.8%	2.82µM*	-19.0%	-1.3
Cn1nnc2cc(C(=O)Nc3ccc(Cl)cc3)ccc21	2.8%	-0.4%	26.0%	-5.0%	-8.4
Cc1cccc(NC(=O)C2(C)Cc3ccccc3C(=O)O2)c1 (stereo not given)	.	.	17.4%	?	.
Cc1ccc(-n2c(C)cc(/C=N/Nc3ccc([N+](=O)[O-])cn3)c2C)cc1	-4.1%	-0.1%	59.5%	-20.6%	-4.9
O=C(N/N=C/c1cc2c(cc1Br)OCO2)c1ccccn1	1.5%	3.0%	7.94µM*	8.1%	7.7
COC(=O)Cn1c(=NC(=O)c2cccc(OC)c2)sc2cc(OC)ccc21	1.8%	358.2%	10µM*	0.7%	-11.5
Cc1cc(-c2nnc(CCC(=O)N(C)CCc3ccccc3)o2)no1	0.3%	-0.8%	18.8%	-7.2%	7.1
COc1ccc2cc(C3=CCCCC3)ncc2c1	.	41.1%	2.82µM*	.	-15.6
COc1cc(OC)c(/C=C/c2nc3ccccc3o2)c(OC)c1	.	.	0.0%	.	.
CN1CCOc2cc(S(=O)(=O)N3CCN(c4nc(-c5cccs5)nc5ccccc45)CC3)ccc21	.	.	19.9%	.	.
CCN(CC)CCOc1ccc2nc(N(C)C)sc2c1	1.2%	1.7%	0.0%	-14.6%	-4.0
CCOC(=O)NCCOc1ccc(Oc2ccccc2)cc1	.	.	.	-2.1%	.
Oc1ccc(/C=N/Nc2ccccc2)cc1	-0.2%	2.9%	-15.0%	-11.6%	5.7
CCOC(=O)N1CCN([N+]([O-])=NOc2cc(O/N=[N+](\[O-])N(CC)CC)c([N+](=O)[O-])cc2[N+](=O)[O-])CC1	.	.	.	-22.5%	.
COc1ccc(OC(=O)c2cnn(-c3ccccc3)c2C)cc1	-4.4%	-0.6%	10µM*	-16.3%	-3.0
N/C(=N\OC(=O)COc1ccc(Cl)cc1Br)c1ccncc1	-2.9%	-5.0%	2.51µM*	?	-6.6
N/C(=N\OC(=O)COc1ccc(Cl)cc1Cl)c1cccnc1	-2.3%	0.0%	7.94µM*	-8.9%	-28.7
CCOC(=O)C1OC1C(=O)N[C@@H](CC(C)C)C(=O)NCCC(C)C (stereo not given in full)	.	.	.	-1.5%	.
Cc1ccc(C(=O)NCC(=O)OCC(=O)c2ccc3c(c2)OCCO3)cc1C	-1.1%	-0.1%	0.0%	10µM*	-11.5
O=C(O)CN1C(=O)/C(=C/C=C/c2ccccc2)SC1=S	-2.8%	-2.8%	102.5%	-10.5%	5.2
